{
  "source": "PubChem BioAssay (NCATS)",
  "note": "Inconclusive results are not listed. A call without a number means that no potency is given here. Calls of active or inactive are those of the source. Calls come from the whole dose curve; as a rule, active = well fitted inhibition curve with a large enough effect; inconclusive = small, poorly fitted or top-dose-only effect; inactive = flat fitted curve, though single readings scatter. Where a SMILES comes first, the peptide text is derived from it. Bridges are numbered along the chain shown (N, C = ends). [ ]: non-standard residue; d: D form. The star is where a group is joined. ξ: configuration not given here. d(aThr) = C[C@@H](O)[C@@H](N)C(=O)O; ξThr(3R) = C[C@@H](O)C(N)C(=O)O; X3 = CC[C@@H](C)CCCCC(=O)*; dDab = NCC[C@@H](N)C(=O)O",
  "data": [
    {"target": "Voltage-gated inwardly rectifying potassium channel KCNH2 (Homo sapiens) (UniProt Q12809)", "sequence (Q12809 whole entry, looked up)": "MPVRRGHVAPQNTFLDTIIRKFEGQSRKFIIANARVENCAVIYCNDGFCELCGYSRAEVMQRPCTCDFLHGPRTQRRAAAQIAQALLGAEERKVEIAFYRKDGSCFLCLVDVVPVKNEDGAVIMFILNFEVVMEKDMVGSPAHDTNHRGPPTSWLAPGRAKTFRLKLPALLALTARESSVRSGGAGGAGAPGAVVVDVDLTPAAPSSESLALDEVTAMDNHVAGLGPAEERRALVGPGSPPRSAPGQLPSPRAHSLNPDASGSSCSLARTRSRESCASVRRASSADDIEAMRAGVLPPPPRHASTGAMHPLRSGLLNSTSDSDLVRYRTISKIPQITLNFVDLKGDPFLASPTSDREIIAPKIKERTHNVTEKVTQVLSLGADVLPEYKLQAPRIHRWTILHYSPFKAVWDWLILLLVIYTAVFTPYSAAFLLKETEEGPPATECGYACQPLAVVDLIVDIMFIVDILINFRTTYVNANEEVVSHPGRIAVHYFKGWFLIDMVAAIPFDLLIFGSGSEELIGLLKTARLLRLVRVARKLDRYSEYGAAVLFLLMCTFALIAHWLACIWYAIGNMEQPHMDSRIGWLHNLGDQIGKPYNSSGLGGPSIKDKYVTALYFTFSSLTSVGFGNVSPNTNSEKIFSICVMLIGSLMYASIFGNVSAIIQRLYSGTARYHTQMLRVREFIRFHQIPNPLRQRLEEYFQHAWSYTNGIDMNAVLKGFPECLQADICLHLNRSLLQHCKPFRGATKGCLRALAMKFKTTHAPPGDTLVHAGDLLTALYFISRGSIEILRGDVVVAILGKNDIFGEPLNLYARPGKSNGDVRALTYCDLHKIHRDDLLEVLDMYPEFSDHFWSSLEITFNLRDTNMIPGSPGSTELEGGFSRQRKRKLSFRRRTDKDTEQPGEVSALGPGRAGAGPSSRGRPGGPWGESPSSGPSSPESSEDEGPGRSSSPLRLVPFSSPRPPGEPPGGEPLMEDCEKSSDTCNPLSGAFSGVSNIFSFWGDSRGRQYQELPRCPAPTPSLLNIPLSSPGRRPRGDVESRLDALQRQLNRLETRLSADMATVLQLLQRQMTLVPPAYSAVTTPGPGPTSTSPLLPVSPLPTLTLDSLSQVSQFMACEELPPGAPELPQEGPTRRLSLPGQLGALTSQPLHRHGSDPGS", "test": "qHTS Assay for Small Molecule Inhibitors of the Human hERG Channel Activity (AID 588834);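 note: lower thallium flux fluorescence means stronger hERG block; nearly all actives have a fitted effect of over 50% in size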; note: potency is the fitted concentration of half-maximal effect", "conditions": "U2OS BacMam hERG, FluxOR thallium flux fluorescence; series mostly up to 46.1 µM", "procedure,_shortened": "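Thallium serves as surrogate for K+ influx through BacMam-delivered hERG in U2OS cells. Compounds are added for about 10 minutes after dye loading; stimulation buffer then starts flux, monitored kinetically on FDSS.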", "values": [
      {"smiles": "C=C1CC[C@H](O)C/C1=C\\C=C1/CCC[C@]2(C)[C@@H]([C@H](C)CCCC(C)C)CC[C@@H]12", "Potency": "inactive"},
      {"smiles": "CN1C(=O)C[C@@H](C(=O)N[C@@H](Cc2cnc[nH]2)C(=O)N2CCC[C@H]2C(N)=O)NC1=O", "Potency": "inactive"},
      {"smiles": "Nc1nc2c(c(=O)[nH]1)N(C=O)C(CNc1ccc(C(=O)N[C@@H](CCC(=O)O)C(=O)O)cc1)CN2", "note": "(stereo partly drawn)", "Potency": "inactive"},
      {"smiles": "CCCCCCCCCCCCCCCCCC(=O)OCC(C)O", "note": "(stereo not drawn)", "Potency": "inactive"},
      {"smiles": "Cc1cccc(Nc2ncccc2C(=O)O)c1C", "Potency": "inactive"},
      {"smiles": "NC(=O)[C@H]1O[C@@H](O)[C@H](O)[C@@H](O)[C@@H]1O", "Potency": "inactive"},
      {"smiles": "c1ccc2c(c1)Sc1ccccc1N2CCN1CCCC1", "Potency": "15.8 µM (active)"},
      {"smiles": "NC(Cc1ccccc1)C(=O)O", "note": "(stereo not drawn)", "Potency": "inactive"},
      {"smiles": "O=C(O)CN(CC(=O)O)CC1=CC2C(=CC1=O)Oc1cc(O)c(CN(CC(=O)O)CC(=O)O)cc1C21OC(=O)c2ccccc21", "note": "(stereo not drawn)", "Potency": "0.891 µM (active)"},
      {"smiles": "COc1ccc([C@@H]2CC(=O)c3c(O)cc(O[C@@H]4O[C@H](CO[C@@H]5O[C@@H](C)[C@H](O)[C@@H](O)[C@H]5O)[C@@H](O)[C@H](O)[C@H]4O)cc3O2)cc1O", "Potency": "inactive"},
      {"smiles": "Cc1cccc(C)c1NC(=O)C1CCCCN1C", "note": "(stereo not drawn)", "Potency": "inactive"},
      {"smiles": "CC1=C(/C=C/C(C)=C/C=C/C(C)=C/C(=O)Oc2c(C)c(C)c3c(c2C)CC[C@@](C)(CCC[C@H](C)CCC[C@H](C)CCCC(C)C)O3)C(C)(C)CCC1", "Potency": "inactive"},
      {"smiles": "CCCCCCCCCCCC(=O)OCC(O)CO", "note": "(stereo not drawn)", "Potency": "inactive"},
      {"smiles": "Nc1nc(=O)n([C@@H]2CS[C@H](CO)O2)cc1F", "Potency": "inactive"},
      {"smiles": "CC1(C)S[C@@H]2[C@H](NC(=O)C3(N)CCCCC3)C(=O)N2[C@H]1C(=O)O", "Potency": "inactive"},
      {"smiles": "CO/N=C(\\C(=O)N[C@@H]1C(=O)N2C(C(=O)O)=C(CSc3nnnn3C)CS[C@H]12)c1csc(N)n1", "Potency": "inactive"},
      {"smiles": "CO/N=C(\\C(=O)N[C@@H]1C(=O)N2C(C(=O)O)=C(CSC(=O)c3ccco3)CS[C@H]12)c1csc(N)n1", "Potency": "inactive"},
      {"smiles": "C=C1c2c(Cl)ccc(O)c2C(O)=C2C(=O)[C@]3(O)C(O)=C(C(N)=O)C(=O)[C@@H](N(C)C)[C@@H]3[C@@H](O)[C@H]12", "Potency": "inactive"},
      {"smiles": "O=C1[O][Bi][O]c2ccccc21", "Potency": "inactive"},
      {"smiles": "OCC1(CO)COC(C(Cl)(Cl)Cl)OC1", "Potency": "inactive"},
      {"smiles": "FC(F)(F)C(F)(F)C(F)(F)C(F)(F)C(F)(F)C(F)(F)F", "Potency": "inactive"},
      {"smiles": "CCc1ncnc2cc(OC)c(OC)cc12", "Potency": "inactive"},
      {"smiles": "CS(=O)(=O)OCC(O)C(O)COS(C)(=O)=O", "note": "(stereo not drawn)", "Potency": "inactive"},
      {"smiles": "CCN(CC)C(=O)[C@]1(c2ccccc2)C[C@@H]1CN", "Potency": "inactive"},
      {"smiles": "COc1ccc(C(=O)/C(Br)=C\\C(=O)O)cc1", "Potency": "inactive"},
      {"smiles": "C#C[C@]1(O)CC[C@@H]2[C@H]3CCC4=CC(=O)CC[C@H]4[C@H]3C(=C)C[C@@]21CC", "Potency": "inactive"},
      {"smiles": "S=C=Nc1ccc(N=C=S)cc1", "Potency": "inactive"},
      {"smiles": "CC[C@H]1OC(=O)[C@H](C)[C@@H](O[C@H]2C[C@@](C)(OC)[C@@H](O)[C@H](C)O2)C(C)[C@@H](O[C@@H]2O[C@H](C)C[C@H](N(C)C)[C@@H]2O)[C@](C)(OC)C[C@@H](C)C(=O)[C@H](C)[C@@H](O)[C@]1(C)O", "note": "(stereo partly drawn)", "Potency": "inactive"},
      {"smiles": "CC1(C)S[C@@H]2[C@H](N3C(=O)C(c4ccccc4)NC3(C)C)C(=O)N2[C@H]1C(=O)O", "note": "(stereo partly drawn)", "Potency": "inactive"},
      {"smiles": "C=C1[C@H](CO)[C@@H](O)C[C@@H]1n1cnc2c(=O)[nH]c(N)nc21", "Potency": "inactive"},
      {"smiles": "C[C@H](N)C(=O)N[C@@H](C)P(=O)(O)O", "Potency": "inactive"},
      {"smiles": "CCCC(=O)Nc1c(I)cc(I)c(CC(CC)C(=O)O)c1I", "note": "(stereo not drawn)", "Potency": "inactive"},
      {"smiles": "CC12CCC(C[N+](C)(CCC[N+](C)(C)C)C1)C2(C)C", "note": "(stereo not drawn)", "Potency": "inactive"},
      {"smiles": "CNCC(=O)N[C@@H](CCCN=C(N)N)C(=O)N[C@H](C(=O)N[C@@H](Cc1ccc(O)cc1)C(=O)N[C@H](C(=O)N[C@@H](Cc1cnc[nH]1)C(=O)N1CCC[C@H]1C(=O)N[C@@H](C)C(=O)O)C(C)C)C(C)C", "Potency": "inactive"},
      {"smiles": "CC(O)CN(C)C", "note": "(stereo not drawn)", "Potency": "inactive"},
      {"smiles": "CC(=C\\c1ccccc1)/C=C1/SC(=S)N(CC(=O)O)C1=O", "Potency": "inactive"},
      {"smiles": "CC[C@@H](C)CCCCC(=O)N[C@H](CCN)C(=O)N[C@@H](C(=O)N[C@H](CCN)C(=O)N[C@@H]1CCNC(=O)C([C@@H](C)O)NC(=O)[C@@H](CCN)NC(=O)[C@@H](CCN)NC(=O)[C@@H](CC(C)C)NC(=O)[C@@H](Cc2ccccc2)NC(=O)[C@@H](CCN)NC1=O)[C@@H](C)O", "note": "(stereo partly drawn) (X3-[dDab][d(aThr)][dDab][dDab][dDab][dF][dL][dDab][dDab][ξThr(3R)]; lactam 4-C)", "Potency": "inactive"},
      {"smiles": "CC(C)=CCC/C(C)=C/CC/C(C)=C/CC/C=C(\\C)CC/C=C(\\C)CCC=C(C)C", "Potency": "inactive"}
    ]}
  ]
}
